Measurements published in ChEMBL document CHEMBL3988442, “University of Dundee, Small-Polar-MMV Screening Library” (2021).
For some of these results: Measured potencies and affinities stand elsewhere.

Experiments:
Set-up in all cases: scale not given: direction of the effect not stated beside the values
[1] = target: Protein translocase subunit SecA (Escherichia coli (strain K12)) (UniProt P10408); assay: Assay to Identify E. coli SecA ATPase Inhibitors; format: functional; conditions: 30 µM
[2] = target: T1, Ubiquitin-activating enzyme e1, putative (Leishmania donovani (strain BPK282A1)) (UniProt E9BSI1); assay: Leishmania donovani Ubiquitin Activating Enzyme (LdE1); format: functional; conditions: 30 µM
T1 sequence (whole entry): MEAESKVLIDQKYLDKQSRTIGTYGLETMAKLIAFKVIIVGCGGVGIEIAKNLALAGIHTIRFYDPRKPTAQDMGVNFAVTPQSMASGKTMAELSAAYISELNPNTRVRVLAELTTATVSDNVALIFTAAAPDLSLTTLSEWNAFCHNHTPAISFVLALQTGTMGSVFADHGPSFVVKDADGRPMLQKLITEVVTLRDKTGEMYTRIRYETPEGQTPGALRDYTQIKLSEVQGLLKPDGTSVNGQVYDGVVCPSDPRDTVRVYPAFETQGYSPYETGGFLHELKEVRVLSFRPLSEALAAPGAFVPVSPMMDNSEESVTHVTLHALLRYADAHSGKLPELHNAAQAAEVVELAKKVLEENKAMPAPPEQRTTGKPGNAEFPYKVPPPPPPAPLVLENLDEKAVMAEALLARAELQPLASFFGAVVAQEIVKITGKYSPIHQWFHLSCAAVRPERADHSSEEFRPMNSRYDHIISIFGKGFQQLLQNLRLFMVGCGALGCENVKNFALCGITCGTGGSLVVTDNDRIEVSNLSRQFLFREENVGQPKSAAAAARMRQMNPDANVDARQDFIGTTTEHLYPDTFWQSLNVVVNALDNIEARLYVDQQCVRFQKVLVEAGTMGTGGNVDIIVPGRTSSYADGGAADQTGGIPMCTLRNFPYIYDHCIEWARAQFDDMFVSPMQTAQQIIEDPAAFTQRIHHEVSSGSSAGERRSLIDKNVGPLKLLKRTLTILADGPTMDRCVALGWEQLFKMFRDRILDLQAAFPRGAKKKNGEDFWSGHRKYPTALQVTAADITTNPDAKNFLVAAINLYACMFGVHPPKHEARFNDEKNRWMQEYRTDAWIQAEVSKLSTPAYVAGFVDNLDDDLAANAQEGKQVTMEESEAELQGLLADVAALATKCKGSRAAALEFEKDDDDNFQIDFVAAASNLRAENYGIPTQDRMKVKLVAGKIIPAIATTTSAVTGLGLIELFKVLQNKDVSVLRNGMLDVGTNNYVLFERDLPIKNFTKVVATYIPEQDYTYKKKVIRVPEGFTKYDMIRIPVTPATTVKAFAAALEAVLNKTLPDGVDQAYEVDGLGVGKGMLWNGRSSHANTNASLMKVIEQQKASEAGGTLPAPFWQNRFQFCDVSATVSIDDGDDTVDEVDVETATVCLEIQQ

[3] = target: AMP-activated protein kinase, AMPK (Homo sapiens) (UniProt P54646+O43741+P54619+Q9UGJ0+Q9Y478+Q13131+Q9UGI9); assay: AMP-dependent Kinase enzyme assay. An in vitro enzyme assay that detects ADP turnover that is directly proportional to AMPK activity. This uses naive AMPK that is activated during the assay with MK-8722; format: functional; conditions: 30 µM
[4] = target: Sialic acid-binding Ig-like lectin 9 (Homo sapiens) (UniProt Q9Y336); assay: Hs-Siglec9 ALPHAscreen SOP 20170721; conditions: 10 µM
Sequence of Sialic acid-binding Ig-like lectin 9 (Homo sapiens) (Q9Y336 whole entry): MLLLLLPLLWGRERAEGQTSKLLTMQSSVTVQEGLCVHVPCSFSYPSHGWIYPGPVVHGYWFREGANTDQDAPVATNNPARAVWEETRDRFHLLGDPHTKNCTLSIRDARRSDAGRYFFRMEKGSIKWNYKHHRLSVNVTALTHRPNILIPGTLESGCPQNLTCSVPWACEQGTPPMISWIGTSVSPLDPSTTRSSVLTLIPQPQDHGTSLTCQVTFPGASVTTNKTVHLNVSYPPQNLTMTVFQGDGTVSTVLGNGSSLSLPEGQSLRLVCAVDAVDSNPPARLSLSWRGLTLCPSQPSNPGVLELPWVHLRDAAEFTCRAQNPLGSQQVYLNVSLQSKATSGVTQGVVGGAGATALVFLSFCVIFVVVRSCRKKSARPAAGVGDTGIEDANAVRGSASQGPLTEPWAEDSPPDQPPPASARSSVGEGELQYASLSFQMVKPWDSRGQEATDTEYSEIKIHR

Trypanosoma cruzi = assay: Trypanosoma cruzi phosphomannomutase and mannose-1-phosphate guanylyltransferase assay; format: functional; conditions: 10 µM
[5] = target: T2, Arginase-2, mitochondrial (Homo sapiens) (UniProt P78540); assay: in vitro enzyme assay to detect the production of urea directly proportional to the activity of Arginase II; format: functional; conditions: 33.3 µM; note: in the data most compounds retested in dose-response had high values
T2 sequence (whole entry): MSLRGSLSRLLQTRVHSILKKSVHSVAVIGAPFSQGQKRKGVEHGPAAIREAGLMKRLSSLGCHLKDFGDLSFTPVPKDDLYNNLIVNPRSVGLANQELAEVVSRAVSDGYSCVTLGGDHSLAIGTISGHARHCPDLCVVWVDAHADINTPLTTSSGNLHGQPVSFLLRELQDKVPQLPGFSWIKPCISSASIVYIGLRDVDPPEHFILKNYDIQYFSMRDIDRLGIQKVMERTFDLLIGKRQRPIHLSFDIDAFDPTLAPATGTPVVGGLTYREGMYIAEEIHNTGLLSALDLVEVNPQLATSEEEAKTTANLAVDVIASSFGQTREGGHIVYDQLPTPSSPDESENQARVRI

[6] = target: T3, Proteasome subunit beta (Trypanosoma cruzi) (UniProt O96673); assay: Trypanosoma cruzi proteasome chymotrypsin-like activity (TcProtChymo) assay.; note: in the data most compounds retested in dose-response had high values; format: functional; conditions: 9.37 µM
T3 sequence (whole entry): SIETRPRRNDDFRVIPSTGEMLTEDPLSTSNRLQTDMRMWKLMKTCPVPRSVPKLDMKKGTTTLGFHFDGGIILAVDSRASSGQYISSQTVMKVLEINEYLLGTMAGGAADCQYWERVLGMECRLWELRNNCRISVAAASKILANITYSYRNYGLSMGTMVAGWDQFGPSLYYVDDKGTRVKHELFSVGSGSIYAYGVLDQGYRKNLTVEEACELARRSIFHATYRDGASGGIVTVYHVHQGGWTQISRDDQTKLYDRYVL

Homo sapiens = organism: Homo sapiens; assay: To identify inhibition of the IFN signalling (Jak-Stat) pathway via expression of an eGFP reporter gene under the control of an IFN-stimulated response element (ISRE) containing MxA promoter.; format: functional; conditions: 30 µM
[7] = target: T4, Tyrosyl-tRNA synthetase, putative (Trypanosoma cruzi (strain CL Brener)) (UniProt Q4DSP6); assay: Trypanosoma cruzi tyrosyl tRNA synthetase (TcYRS) _High Tyrosine SOP; format: functional; conditions: 30 µM; note: in the data most compounds retested in dose-response had high values
T4 sequence (whole entry): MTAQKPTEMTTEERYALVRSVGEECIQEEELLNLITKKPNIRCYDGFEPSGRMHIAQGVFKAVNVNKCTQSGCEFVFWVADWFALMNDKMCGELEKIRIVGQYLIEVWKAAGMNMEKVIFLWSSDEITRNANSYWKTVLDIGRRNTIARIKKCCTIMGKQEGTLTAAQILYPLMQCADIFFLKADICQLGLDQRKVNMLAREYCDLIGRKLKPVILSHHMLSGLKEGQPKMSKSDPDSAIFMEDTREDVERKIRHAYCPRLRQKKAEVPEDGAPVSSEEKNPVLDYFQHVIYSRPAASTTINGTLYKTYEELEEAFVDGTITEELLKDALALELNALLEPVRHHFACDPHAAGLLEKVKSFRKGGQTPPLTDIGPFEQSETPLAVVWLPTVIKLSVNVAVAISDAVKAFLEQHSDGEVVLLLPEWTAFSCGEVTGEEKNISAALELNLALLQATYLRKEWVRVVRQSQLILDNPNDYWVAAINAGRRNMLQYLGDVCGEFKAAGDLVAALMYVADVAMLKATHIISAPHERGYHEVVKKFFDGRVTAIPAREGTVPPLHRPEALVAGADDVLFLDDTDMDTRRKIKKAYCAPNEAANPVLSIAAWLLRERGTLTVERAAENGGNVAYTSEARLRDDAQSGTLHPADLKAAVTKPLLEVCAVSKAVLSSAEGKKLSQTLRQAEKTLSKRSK

[8] = target: T4, Tyrosyl-tRNA synthetase, putative (Trypanosoma cruzi (strain CL Brener)); assay: Trypanosoma cruzi tyrosyl tRNA synthetase (TcYRS) SOP; format: functional; conditions: 30 µM
[9] = target: Chromo domain-containing protein 1 (Saccharomyces cerevisiae (strain ATCC 204508 / S288c) (Baker's yeast)) (UniProt P32657); assay: ScCHD-1 Enzyme Inhibition Assay; format: functional; conditions: 30 µM; note: in the data most compounds retested in dose-response had high values
Sequence of Chromo domain-containing protein 1 (Saccharomyces cerevisiae (strain ATCC 204508 / S288c) (Baker's yeast)) (P32657 whole entry, the tested form may be a part): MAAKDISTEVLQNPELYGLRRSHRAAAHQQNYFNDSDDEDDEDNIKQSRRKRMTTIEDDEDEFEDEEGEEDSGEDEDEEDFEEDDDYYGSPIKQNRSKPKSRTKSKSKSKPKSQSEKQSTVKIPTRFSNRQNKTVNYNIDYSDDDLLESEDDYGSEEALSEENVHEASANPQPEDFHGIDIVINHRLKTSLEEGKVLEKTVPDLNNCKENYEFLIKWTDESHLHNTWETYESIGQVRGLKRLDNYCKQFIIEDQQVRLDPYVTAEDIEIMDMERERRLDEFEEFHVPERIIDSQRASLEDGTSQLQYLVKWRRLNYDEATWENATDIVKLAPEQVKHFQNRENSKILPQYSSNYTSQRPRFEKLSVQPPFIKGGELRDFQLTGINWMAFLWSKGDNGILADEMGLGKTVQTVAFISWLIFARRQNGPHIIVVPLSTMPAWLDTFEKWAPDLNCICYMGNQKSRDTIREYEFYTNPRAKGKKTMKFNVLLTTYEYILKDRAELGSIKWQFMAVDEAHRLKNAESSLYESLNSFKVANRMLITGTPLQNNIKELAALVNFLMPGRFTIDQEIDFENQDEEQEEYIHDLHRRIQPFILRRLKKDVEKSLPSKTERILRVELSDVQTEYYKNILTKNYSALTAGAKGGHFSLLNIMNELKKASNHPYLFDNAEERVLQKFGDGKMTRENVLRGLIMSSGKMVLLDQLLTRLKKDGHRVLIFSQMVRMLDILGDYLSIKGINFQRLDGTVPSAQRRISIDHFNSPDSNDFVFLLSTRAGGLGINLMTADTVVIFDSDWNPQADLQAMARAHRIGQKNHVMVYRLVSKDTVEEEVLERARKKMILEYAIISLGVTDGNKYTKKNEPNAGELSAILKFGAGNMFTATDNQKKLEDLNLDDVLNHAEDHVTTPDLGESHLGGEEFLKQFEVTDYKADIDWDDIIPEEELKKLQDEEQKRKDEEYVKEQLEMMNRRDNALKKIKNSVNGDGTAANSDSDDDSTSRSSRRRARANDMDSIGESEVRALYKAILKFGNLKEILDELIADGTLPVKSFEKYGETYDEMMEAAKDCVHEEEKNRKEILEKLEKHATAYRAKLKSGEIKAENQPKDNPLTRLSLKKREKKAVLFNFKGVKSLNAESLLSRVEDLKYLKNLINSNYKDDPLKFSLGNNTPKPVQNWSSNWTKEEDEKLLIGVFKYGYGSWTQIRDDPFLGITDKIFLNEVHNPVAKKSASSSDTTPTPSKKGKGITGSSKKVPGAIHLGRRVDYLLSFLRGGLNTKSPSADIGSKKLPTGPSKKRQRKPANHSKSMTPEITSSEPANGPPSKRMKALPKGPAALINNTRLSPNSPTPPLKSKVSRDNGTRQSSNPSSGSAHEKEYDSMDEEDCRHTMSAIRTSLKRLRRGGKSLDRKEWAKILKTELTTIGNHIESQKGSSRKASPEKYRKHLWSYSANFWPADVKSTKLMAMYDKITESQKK

Sequence of Protein translocase subunit SecA (Escherichia coli (strain K12)) (P10408 whole entry): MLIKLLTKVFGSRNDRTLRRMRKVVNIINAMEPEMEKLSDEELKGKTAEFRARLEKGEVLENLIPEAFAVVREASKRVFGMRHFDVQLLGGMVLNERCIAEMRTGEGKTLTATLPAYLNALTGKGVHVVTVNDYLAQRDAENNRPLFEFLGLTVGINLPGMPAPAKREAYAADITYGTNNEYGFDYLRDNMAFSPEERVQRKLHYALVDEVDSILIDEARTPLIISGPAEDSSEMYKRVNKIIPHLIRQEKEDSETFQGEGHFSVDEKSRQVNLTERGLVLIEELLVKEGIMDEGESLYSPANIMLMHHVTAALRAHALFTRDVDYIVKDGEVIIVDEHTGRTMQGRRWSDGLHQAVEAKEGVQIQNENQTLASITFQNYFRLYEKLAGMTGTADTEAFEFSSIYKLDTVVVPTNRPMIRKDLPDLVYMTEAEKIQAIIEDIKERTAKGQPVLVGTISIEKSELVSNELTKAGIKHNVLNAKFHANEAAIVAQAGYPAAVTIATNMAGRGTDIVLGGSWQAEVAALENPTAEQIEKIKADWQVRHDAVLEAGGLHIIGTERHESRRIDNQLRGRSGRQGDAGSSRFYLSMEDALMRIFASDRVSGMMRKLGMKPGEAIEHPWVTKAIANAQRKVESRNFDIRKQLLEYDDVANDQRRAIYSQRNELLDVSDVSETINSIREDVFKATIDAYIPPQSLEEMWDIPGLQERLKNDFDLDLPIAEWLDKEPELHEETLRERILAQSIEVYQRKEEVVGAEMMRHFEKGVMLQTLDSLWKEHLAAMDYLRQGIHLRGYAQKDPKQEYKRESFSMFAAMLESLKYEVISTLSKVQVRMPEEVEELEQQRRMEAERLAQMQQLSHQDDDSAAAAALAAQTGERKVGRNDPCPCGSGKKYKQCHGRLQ

Structure (SMILES) | Percent Effect [1] [%] | Percent Effect [2] [%] | Percent Effect [3] [%] | Percent Effect [4] [%] | Percent Effect (Trypanosoma cruzi) [%] | Percent Effect [5] [%] | Percent Effect [6] [%] | Percent Effect (Homo sapiens) [%] | Percent Effect [7] [%] | Percent Effect [8] [%] | Percent Effect [9] [%]
CCC(=O)N1CCC(Cc2ccccc2-c2ccccc2)(C(N)=O)C1 (stereo not given) | -3.32 | 13.3 | 10.4 | -2.64 | 3.94 | 7.69 | 8.37 | 16.6 | 1.06 | 16.7 | -4.71
Cc1cc2c(=O)n3c(nc2s1)CCN(Cc1cnn(C)c1C)CC3 | -4.39 | 9.46 | 12.6 | -0.402 | -4.74 | 2.09 | 8.58 | 7.67 | 5.38 | 9.09 | -8.69
Cc1cccc(CN2C[C@@H]3CN(C(=O)NC(C)C)C[C@@H]3C2=O)c1 | 0.524 | 5.2 | 3 | 7.17 | -1.87 | -35.9 | 11.2 | -7.06 | 6.45 | 13.6 | 1
O=C(CCc1cscn1)N1CCCC(n2ccnc2)C1 (stereo not given) | -6.32 | 1.27 | 6.89 | -0.321 | -2.36 | 0.645 | 0.343 | -13.2 | 8.33 | 5.06 | -12.3
Cc1cnn(CC2CCCN2CC(=O)N(C)CCC#N)c1 (stereo not given) | -1.24 | -5.41 | -5.26 | 5.88 | -0.386 | -0.476 | 11.4 | -14.1 | -2.65 | -2.44 | 91.2
COc1cc(CNCc2c(C)nn(C)c2N(C)C)ccn1 | -2.79 | 5.41 | -15.9 | 8.34 | 4.25 | -3.61 | 1.62 | 9.11 | 4.43 | 18.5 | -11.1
CC(C)NC(=O)N1CCN(C(=O)N(C)C)CC2(CC(=O)N(C)C2)C1 (stereo not given) | -3.05 | 13.5 | -4.22 | 1.04 | 1.56 | 6.25 | 18.5 | 7.62 | 8.91 | 13.4 | -7.18
O=C(C(CNCc1ccncc1)c1ccccc1)N1CCOCC1 (stereo not given) | 0.622 | 5.2 | 0.193 | 1.44 | -6.59 | -8.28 | 18.3 | 17.2 | 3.23 | 11.1 | -2.54
O=C(NC1CC(=O)N(Cc2cccc(F)c2)C1)c1ccncc1 (stereo not given) | -2.44 | -8.11 | 4.25 | -3.94 | -1.93 | -0.476 | 10.7 | 1.72 | 1.59 | 4.88 | 0.971
Cn1cnc2c1C(COCC1CC1)CN(Cc1ccsc1)C2 (stereo not given) | -1.29 | 13 | 3.5 | -4.76 | -1.68 | 7.1 | 20.2 | 6.71 | 6.35 | 11.5 | -6.29
COc1c(CNC(c2ccc(F)cc2)c2nccn2C)c(C)nn1C (stereo not given) | -4.41 | 23.7 | -3.24 | -2.7 | 10.9 | -0.383 | 13.4 | 10.1 | 9.31 | 29.3 | -12.6
NC(=O)c1ccc(N2CCCCC2)c(NC(=O)c2cc(Br)ccc2F)c1 | -3.67 | 7.79 | 2.61 | 8.24 | 0.295 | -16.6 | 14.8 | 1.93 | 4.3 | 6.17 | 24.8
CC(NC(=O)CCc1cccs1)c1nnc2n1CCC2 (stereo not given) | -4.31 | 2.7 | -7.36 | 7.21 | 1.95 | -0.554 | 7.18 | -0.332 | 5.94 | 18.3 | 1.69
COc1ccc(-c2noc(CNC(C)Cn3cccn3)n2)c(OC)c1 (stereo not given) | -5.86 | 31.6 | -3.12 | -7.44 | 2.15 | -2.52 | 9.9 | 17.3 | 5.42 | 25.9 | -11.8
Cc1cc(CN(C)C(=O)NC2CCCN(c3ncccn3)C2)no1 (stereo not given) | -1.33 | 5.26 | 1.46 | 4.34 | 3.01 | -1.92 | 2.34 | -2.99 | 9.31 | 21.9 | -10.3
Cc1cc(C)n(CC2CCCN2Cc2c(C)noc2C)n1 (stereo not given) | -2.91 | -2.7 | 33.8 | 8.4 | 6.51 | -0.802 | 5.59 | 9.49 | 2.46 | 11.1 | -10.7
CCC(=O)N1CCC2(CC1)COc1ccccc1S(=O)(=O)N(C)C2 | -4.24 | 16.2 | -6.69 | 20.9 | 1.27 | 2.23 | 9.7 | 7.17 | 7.53 | 18.5 | -11.2
Cc1nc(C2CCCN2CCCS(=O)(=O)N(C)C)no1 (stereo not given) | -4.22 | 28.9 | -4.98 | -5.59 | 2.26 | -0.383 | 13.4 | 10.9 | -5.39 | 17.1 | -9.28
O=C(COc1coc(CN2CCCCC2)cc1=O)Nc1ccc(Cl)cc1 | -3.05 | 1.33 | 4.41 | 7 | -0.982 | -7.92 | 6.1 | -11.6 | 6.35 | 10.3 | 0.832
CC(C)N1CCC(CNCc2c[nH]nc2C(C)(C)C)C1 (stereo not given) | -2.43 | 29.7 | -3.65 | -3.23 | 5.19 | -14.4 | 17.1 | 22 | 9.36 | 23.5 | -10.6
